Screens as filed in PubChem.
SW480 rereplic: A quantitative high throughput screen for small molecules that induce DNA re-replication in SW480 colon adenocarcinoma cells | SW480 DNA re-replication, Hoechst DNA content imaging, 48 h | Potency, µM (series often up to 46.1 µM), inactives show at the highest dose re-replication activation, usual class: activators | 340,000 compounds, 1.8% hits | AID 624297, 2012; note: potency is the fitted concentration of half-maximal effect; % of control where 0% means no effect; nearly all actives have a fitted effect of over 55% in size
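First, 250 cells per well were seeded. Next, compound or vehicle (23 nL) was pinned in, plates sat 48 hr at 37 C. Finally Hoechst was added for 40 min before fluorescence scanning.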
RORg inh: qHTS for inhibitors of ROR gamma transcriptional activity; Drosophila S2 Gal4-RORgamma UAS-luciferase reporter, 20 h; Nuclear receptor ROR-gamma (Mus musculus), P51450; 310,000 compounds, 5.4% hits; Potency, µM (highest dose often 53.6 µM), for inactives: at the highest dose activity change, negative = inhibition, actives largely listed as inhibitors; note: potency is the fitted concentration of half-maximal effect; % is set by controls: 0 for no effect and ±100 for the full control effect; nearly all actives have a fitted effect of over 60% in size
Target sequence (P51450 whole entry, looked up, the tested form may be a part): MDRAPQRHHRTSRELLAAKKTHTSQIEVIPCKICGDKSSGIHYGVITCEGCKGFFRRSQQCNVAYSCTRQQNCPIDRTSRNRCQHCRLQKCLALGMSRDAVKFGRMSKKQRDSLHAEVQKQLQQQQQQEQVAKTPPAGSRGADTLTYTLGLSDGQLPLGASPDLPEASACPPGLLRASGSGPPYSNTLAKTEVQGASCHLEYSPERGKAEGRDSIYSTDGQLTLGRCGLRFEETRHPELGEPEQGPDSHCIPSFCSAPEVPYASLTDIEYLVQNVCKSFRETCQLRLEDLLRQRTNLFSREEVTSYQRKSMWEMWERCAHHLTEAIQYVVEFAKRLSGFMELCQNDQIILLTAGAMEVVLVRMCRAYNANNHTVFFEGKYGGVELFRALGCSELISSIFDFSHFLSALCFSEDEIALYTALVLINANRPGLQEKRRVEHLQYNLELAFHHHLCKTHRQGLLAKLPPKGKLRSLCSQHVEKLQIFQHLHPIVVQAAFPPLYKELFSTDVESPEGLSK
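Luciferase reporter read in Schneider cells carrying Gal4-RORγ (mouse) and UAS-Photinus luciferase; cells given compound 1 h before 700 uM copper sulfate induction, then incubated 20 h at ambient temperature.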
MCF10A rerep: A quantitative high throughput screen for small molecules that induce DNA re-replication in MCF 10a normal breast cells; AID 624296, 2012; MCF 10A DNA re-replication, Hoechst nuclear intensity, 48 h; 350,000 compounds, 2.9% hits; Potency, µM (series often up to 46.1 µM), for inactives: at the highest dose activity, positive = re-replication, actives largely listed as activators; note: potency is the fitted concentration of half-maximal effect; % of control where 0% means no effect; nearly all actives have a fitted effect of over 50% in size
Chronic BCR inh: qHTS Assay to Find Inhibitors of Chronic Active B-Cell Receptor Signaling; ABC-DLBCL IkBa-CBG/CBR reporter, luminescence ratio, 4 h; Potency, µM (titrated, usually from 46.1 µM), for inactives: at the top dose activity change, negative = inhibition, usual class: inhibitors; 340,000 compounds, 0.05% hits; AID 493014, 2011; active = well fitted inhibition curve with a large enough effect in the signal ratio, with a control signal flat, not every such curve was filed as active; inconclusive = small, poorly fitted or top-dose-only effect, or effect the other way, or a change in a side signal; the % refers to the signal ratio;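 note: potency is the fitted concentration of half-maximal effect; plate controls were basal doxycycline-induced cells for no effect and cells given 10 µM MG132 for full effect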
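Cell line TMD8 (human ABC DLBCL), stably expressing tet-inducible CBG68-IkBa fusion and CBR; IMDM/0.5% FBS; cpd up to 46 uM; dox induction, 4 h, 37C/5% CO2; dual luminescence; green/red ratio; MG132 control.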
VP16 counter: VP16 counterscreen qHTS for inhibitors of ROR gamma transcriptional activity; Drosophila S2 Gal4-VP16 UAS-luciferase, luminescence, 20 h; AID 2546, 2010; 310,000 compounds, 3.5% hits; Potency, µM (doses to about 53.6 µM), inactives show at the highest dose activity, negative = inhibition, hits mostly inhibitors;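 note: Gal4-VP16 expression switched on by copper sulfate through the metallothionein promoter; potency is the fitted concentration of half-maximal effect; % is set by controls: 0 for no effect and ±100 for the full control effect; nearly all actives have a fitted effect of over 50% in size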
Giardia killer: Small Molecules that selectively kill Giardia lamblia: qHTS; Giardia lamblia trophozoite viability; activity change, % at 7.66 µM, hits read low; 340,000 compounds, 0.15% hits; AID 540267, 2011; in the data active = activity change below about -80%; inconclusive = between about -30% and that limit;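 note: parasites exposed to compound for two days anaerobically before the ATP read; % is set by controls: 0 for no effect and ±100 for the full control effect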
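Anaerobic 48 hrs incubation at 37 deg C of 100 trophozoites/well with test compounds; ATPLite 1-Step luminescence, 15-30 min RT, reports cellular ATP as viability.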
Active calls of the source: *; ? = inconclusive; nt = no result shown; [ ] = remark or other dose. A selection: hits, their analogues and other compounds. The true share with any hit is near 8.3%. Unless noted, calls come from the whole dose curve; as a rule, active = well fitted curve in the direction sought with a large enough effect; inconclusive = small, poorly fitted or top-dose-only effect, or another doubt; inactive = no such curve, though single readings can be large; an effect the other way counts as inactive or inconclusive.

SMILES | SW480 rereplic | RORg inh | MCF10A rerep | Chronic BCR inh | VP16 counter | Giardia killer
O=C(NNC1=NCCC1)c1ccc(Br)cc1 | -3.2% | 5.62µM* | 2.1% | -14.5% | 6.31µM* | -1.0
CCCCCCCc1ccc(-c2ccc(O)cc2)nc1 | -3.4% | ? | ? | ? | ? | -3.8
O=C(Nc1ccc2c(c1)CCC2)c1cccc(F)c1 | 3.9% | 23.6% | 15.4% | -6.4% | -26.6% | ?
CCn1c(-c2ccc(Cl)cc2)n[nH]c1=S | 17.1% | 10µM* | 0.6% | -9.7% | 12.6µM* | -17.6
Cc1ccc(S(=O)(=O)n2cc(-c3ccccc3)c3ccccc32)cc1 | 3.66µM* | nt | 35.5% | ? | nt | 2.4
CCOc1ccccc1N1C(=O)c2ccc(C(=O)Nc3cccnc3)cc2C1=O | -3.3% | 18.3% | 18.9% | -0.9% | 12.6µM* | -2.4
COc1ccc(S(=O)(=O)Nc2ccccc2C)cc1C(=O)N1CCOCC1 | 7.5% | -11.2% | -2.4% | 13.4% | -11.0% | 26.2
CSCc1c(C(=O)OCC(=O)NC2CCCCC2)oc2ccccc12 | 0.9% | nt | 4.1% | 2.8% | nt | -11.0
COCc1ccc(C(=O)NCC2(N3CCCCC3)CCCCC2)cc1 | 0.7% | -4.9% | 14.1% | -3.3% | -6.5% | -4.6
COc1ccc(C)cc1NC(=S)NNC(=O)c1c(Br)cnn1C | 0.5% | 2µM* | 0.3% | -0.7% | -18.5% | 12.1
Cc1ccc(-c2ccc(SCC(=O)c3ccccc3)nn2)cc1 | 1.9% | -11.4% | ? | ? | -3.0% | ?
Cc1ccc(S(=O)(=O)Nc2cccc3ncccc23)s1 | ? | 0.282µM* | 4.61µM* | ? | 0.562µM* | -0.5
COc1cc(C2C(C#N)=C(N)N(Nc3ccccc3)C3=C2C(=O)CC(C)(C)C3)ccc1OCc1cccc(F)c1 (configuration not stated) | ? | ? | ? | ? | -17.1% | 3.8
Cc1ccc(NC(=O)/C=C/c2ccc(Cl)cc2)nc1 | 12.6% | 2.4% | -4.0% | 1.4% | 7.7% | -29.1
CCN(CC)CC(=O)Nc1sc2c(c1C(=O)c1ccccc1OC)CCC2 | ? | 3.98µM* | ? | 11.7% | 10µM* | -13.0
CC(C)C[C@H]1CNC(=S)N1CC1CCN(CCCC2CCCCC2)CC1 | -1.6% | nt | ? | nt | nt | -26.9
COc1ccc2nc(-c3ccccc3)cc(C(=O)OCC(=O)N3CCCCC3)c2c1 | 20.6µM* | nt | -3.6% | 0.3% | nt | -10.2
O=C(Nc1ccc([N+](=O)[O-])cc1)c1cc(Cl)sc1Cl | -2.9% | ? | -11.5% | -9.4% | 24.3% | -29.4
Cc1ccc(/C=N/n2c(COc3ccccc3)n[nH]c2=S)o1 | 105.5% | ? | ? | 6.1% | 7.8%[10 µM] | -10.7
CC(C)C=O | nt | 11.5% | nt | nt | 6.1% | nt
Cc1ccc2oc(-c3cccc(NC(=O)Cc4cccs4)c3)nc2c1 | 1.8% | -21.9% | 14.6µM* | ? | -15.5% | -14.7
COc1ccc(-c2cn(-c3ccc(OC)cc3)c3[n+]2-c2ccccc2CC3)cc1 | -2.8% | ? | 0.2% | ? | 4.47µM* | 18.9
O=C(N/N=C/c1cccc([N+](=O)[O-])c1)c1cccs1 | -3.3% | -27.3% | 1.0% | ? | ? | 2.7
CSc1ccc(Cl)c(C(=O)Nc2ccc(C)cn2)c1 | 25.9µM* | 9.7% | ? | ? | 25.4%[10 µM] | 8.7
CCCCn1c(NS(=O)(=O)c2ccccc2)c(S(=O)(=O)c2ccc(C)cc2)c2nc3ccccc3nc21 | 13µM* | -3.2% | ? | 0.5% | -10.2% | -16.0
SMILES | SW480 rereplic | RORg inh | MCF10A rerep | Chronic BCR inh | VP16 counter | Giardia killer
O=C(NC(=S)Nc1ccc(N2CCOCC2)c(Cl)c1)c1cncc(Br)c1 | ? | 1µM* | 7.5% | -7.5% | 0.562µM* | -14.9
O=C(N/N=C/c1cnc(N2CCCCC2)s1)c1ccc(C(F)(F)F)cc1 | ? | 2µM* | -5.4% | 5.6% | 3.55µM* | -2.9
CCN(CC)C(=O)c1[nH]cnc1C(=O)N[C@@H](Cc1ccccc1)C(=O)OC(C)(C)C | -12.8% | 10µM* | 0.3% | 3.6% | ? | 7.3
Cc1cccc(C)c1NC(=S)NCCSc1ccc(Cl)cc1 | -11.1% | 2.51µM* | ? | 14.3% | ? | -7.0
Cc1cccc(-c2nc3cc(NC(=O)C4CCCO4)ccc3o2)c1 (configuration not stated) | -59.2% | 0.282µM* | -56.2% | ? | ? | ?
Cc1c(C(=O)OCCOC(C)C)[nH]c2c1C(=O)CC(C)(C)C2 | 2.9% | ? | -0.8% | 9.1% | 28.9% | -2.0
CC(C)OC(=O)n1c(=S)oc2ccccc21 | ? | 0.6% | 4.61µM* | ? | ? | -5.1
COc1cc(/C=N/NC(=O)c2cccc([N+](=O)[O-])c2)ccc1OCc1ccccc1 | -6.9% | 3.16µM* | 1.3% | -5.2% | ? | -3.3
Cc1ccc(C(=O)N/C(=C/c2cccs2)C(=O)NCCCn2ccnc2)cc1 | 1.1% | 9.3% | 5.1% | -1.2% | -5.3% | -14.9
O=C(CN1C(=O)NC2(CCCC2)C1=O)OCCOc1ccccc1 | 3.7% | -6.8% | -0.4% | 0.9% | 16.2% | ?
COc1ccc(NC(=O)c2c(NCc3ccc(C)o3)sc3c2CCCCC3)c(OC)c1 | nt | nt | nt | 2.4% | nt | nt
COc1ccc2nc(C)cc(SCC(=O)NNC(=O)COc3cccc4ccccc34)c2c1 | nt | ? | ? | 5.2% | 8.91µM* | 3.7
C/C(=N\NC(=O)c1n[nH]c2c1CCC2)c1ccco1 | -36.2% | 8.91µM* | -24.8% | ? | 12.6µM* | -16.8
COc1ccc(NS(=O)(=O)c2cc(-c3cnc(C4CC4)o3)ccc2C)cc1 | ? | 10.9% | 5.8µM* | 12.6µM* | -19.7% | 34.0
CCOC(=O)c1sc2ncn(C(C)C(=O)OCC)c(=O)c2c1C (configuration not stated) | -2.6%[9.22 µM] | 12.0% | 1.3% | -9.9% | 0.4% | -18.1
O=C(N/N=C/c1cccnc1)c1sc2ccccc2c1Cl | ? | 12.6µM* | -2.2% | ? | 25.1µM* | 5.6
NNC(=O)c1ccc2nc(-c3ccc(Br)cc3)cn2c1 | ? | 11.2µM* | 7.9% | 0.2% | ? | 10.4
COc1ccc(N=C2S/C(=C\c3ccc(Cl)c([N+](=O)[O-])c3)C(=O)N2CCN(C)C)cc1 | -6.2% | ? | ? | ? | -16.2% | -4.8
